{"source": "PubChem BioAssay AID624256", "about": "(NMMLSC, 2012)", "note": "Out of some 360,000 compounds screened, about 3,700 (1%) were called active. About 2% were inconclusive and are not listed. This is one part of a sample in which actives are shown more often than they occur.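 The calls were made as follows: active = normalized GFP-positive differentiation at or above the plate's own cutoff, the solvent-only control mean plus 3 SD; inconclusive = no clear call, values can overlap the other calls; inactive = the rest.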"}
{"test": "HoxA9-arrested leukemia cell differentiation promoters – flow cytometry, MLPCN library, primary screen (AID 624256);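 as to GFP+ MAC1+ double positive: cells exposed to compound for four days before flow analysis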;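 as to normalized GFP-positive differentiation: cells exposed to compound for four days before flow analysis; 0% = DMSO wells and 100% = fulvestrant positive control at 5 µM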", "settings": "ER-HoxA9 myeloid progenitors, lysozyme-GFP differentiation, at 10 µM; GFP+ MAC1+ double positive: measured here: differentiation confirmed by MAC1 staining, stronger effect = higher value; normalized GFP-positive differentiation: stronger effect = higher value", "units": {"GFP+ MAC1+ double positive": "%"}}
{"smiles": "CC1CC=CCC12C(=O)NC(=S)NC2=O", "note": "(stereo not given)", "GFP+ MAC1+ double positive": 11.7, "normalized GFP-positive differentiation": "312% (active)"}
{"smiles": "CNC(=O)O/N=C(\\N)Cc1csc2ccc(Cl)cc12", "GFP+ MAC1+ double positive": 0.2, "outcome": "inactive"}
{"smiles": "Cc1ccccc1NC(=O)COC(=O)c1cc(C)n(C2CC2)c1C", "GFP+ MAC1+ double positive": 1.3, "outcome": "inactive"}
{"smiles": "OCC#CC[N+]1(CC#Cc2ccccc2)CCCC1", "GFP+ MAC1+ double positive": 1.2, "normalized GFP-positive differentiation": "7.55% (active)"}
{"smiles": "c1ccc(CC2CCCCN2)cc1", "note": "(stereo not given)", "GFP+ MAC1+ double positive": 0.1, "outcome": "inactive"}
{"smiles": "COC(=O)C1=C(c2cc3ccccc3s2)C[C@@H]2CC[C@H]1N2C(=O)NCCO", "GFP+ MAC1+ double positive": 4.1, "outcome": "inactive"}
{"smiles": "O=C1NC(=O)N(CCc2ccc(F)cc2)C(=O)/C1=C/C=C/c1ccccc1", "GFP+ MAC1+ double positive": 0.9, "normalized GFP-positive differentiation": "70.4% (active)"}
{"smiles": "CC1C2Cn3c(nc4ccccc43)C1N(C)O2", "note": "(stereo not given)", "GFP+ MAC1+ double positive": 1.5, "outcome": "inactive"}
{"smiles": "CC(C)Nc1nc(Cl)nc(NC(C)C)n1", "GFP+ MAC1+ double positive": 0.1, "outcome": "inactive"}
{"smiles": "C[C@H]1CN([C@@H](C)CO)C(=O)CCCn2nncc2CO[C@H]1CN(C)C(=O)Oc1ccccc1", "GFP+ MAC1+ double positive": 0.8, "outcome": "inactive"}
{"smiles": "c1ccc2sc(C3CCCNC3)nc2c1", "note": "(stereo not given)", "GFP+ MAC1+ double positive": 1.2, "outcome": "inactive"}
{"smiles": "CC(=NCC1CCCO1)c1c(O)n(-c2ccccc2)c(=O)[nH]c1=O", "note": "(stereo not given)", "GFP+ MAC1+ double positive": 0.9, "outcome": "inactive"}
{"smiles": "CCOC(=O)[C@]12Cc3cc(OC)ccc3[C@H]1N(C(C)C)C(=O)c1ccccc12", "GFP+ MAC1+ double positive": 1.5, "outcome": "inactive"}
{"smiles": "COc1ccc(N=Cc2c(O)n(C)c(=O)[nH]c2=O)cc1", "GFP+ MAC1+ double positive": 0.4, "outcome": "inactive"}
{"smiles": "CN1CCC[C@@H]1CCO[C@](C)(c1ccccc1)c1ccc(Cl)cc1", "GFP+ MAC1+ double positive": 3.2, "outcome": "inactive"}
